Holding throughout (test): DAPPL (digital affinity profiling via proximity ligation, sequencing); 10 mM Tris-HCl pH 7.5, 50 mM NaCl, 1 mM DTT, 4% glycerol, room temperature, 30 min; GST-TFs on glutathione beads, 16-mer random dsDNA library, 0.1% formaldehyde crosslink after washing; high values mean tight binding
Holding throughout (conditions): protein: recombinant; tags: N-terminal GST; dsDNA, one strand shown

In test [1] the target is T1, FLI1 (Homo sapiens, UniProt Q01543 1-452).
T1 sequence: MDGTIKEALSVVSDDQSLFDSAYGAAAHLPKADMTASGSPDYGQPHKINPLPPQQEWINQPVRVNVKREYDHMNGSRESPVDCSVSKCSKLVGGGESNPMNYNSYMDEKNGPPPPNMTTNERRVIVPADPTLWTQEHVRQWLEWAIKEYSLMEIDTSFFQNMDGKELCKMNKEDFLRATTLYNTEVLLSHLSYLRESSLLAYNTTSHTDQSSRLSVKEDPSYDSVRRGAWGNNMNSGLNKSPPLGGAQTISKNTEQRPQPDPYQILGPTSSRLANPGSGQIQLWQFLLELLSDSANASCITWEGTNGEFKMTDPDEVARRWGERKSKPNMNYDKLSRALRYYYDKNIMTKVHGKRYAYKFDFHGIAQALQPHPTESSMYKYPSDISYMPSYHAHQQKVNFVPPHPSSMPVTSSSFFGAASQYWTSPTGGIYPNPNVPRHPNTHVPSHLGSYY
Put shortly:
(§1)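 Each value of binding signal is a hexamer's read frequency for a factor divided by the same hexamer's frequency in the tag-only sample. Barcoded, bead-captured GST fusions of human transcription factors made in yeast were pooled with that sample and incubated with 200 nmole of a random double-stranded 16-mer DNA library in Tris/NaCl/DTT/glycerol buffer at room temperature for 30 min. Washing, 0.1% formaldehyde crosslinking, proximity ligation, PCR and Illumina NextSeq500 sequencing followed.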

Test [2] deals with T2, ELK1 (Homo sapiens, UniProt P19419 1-428).
T2 sequence: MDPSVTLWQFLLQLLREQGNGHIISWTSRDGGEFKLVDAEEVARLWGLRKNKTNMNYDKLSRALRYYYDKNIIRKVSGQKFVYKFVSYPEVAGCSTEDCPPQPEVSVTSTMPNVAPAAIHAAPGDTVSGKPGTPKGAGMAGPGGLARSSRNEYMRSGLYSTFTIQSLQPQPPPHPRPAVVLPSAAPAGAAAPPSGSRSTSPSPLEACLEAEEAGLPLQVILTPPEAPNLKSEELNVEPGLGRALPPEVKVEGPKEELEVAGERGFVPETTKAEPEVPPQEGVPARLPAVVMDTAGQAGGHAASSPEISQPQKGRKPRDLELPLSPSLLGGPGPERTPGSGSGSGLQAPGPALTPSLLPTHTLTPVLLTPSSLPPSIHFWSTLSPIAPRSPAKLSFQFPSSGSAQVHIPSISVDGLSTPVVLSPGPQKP
Put shortly: as §1

The target of test [3] is T3, GABPA (Homo sapiens, UniProt Q06546 1-454).
T3 sequence: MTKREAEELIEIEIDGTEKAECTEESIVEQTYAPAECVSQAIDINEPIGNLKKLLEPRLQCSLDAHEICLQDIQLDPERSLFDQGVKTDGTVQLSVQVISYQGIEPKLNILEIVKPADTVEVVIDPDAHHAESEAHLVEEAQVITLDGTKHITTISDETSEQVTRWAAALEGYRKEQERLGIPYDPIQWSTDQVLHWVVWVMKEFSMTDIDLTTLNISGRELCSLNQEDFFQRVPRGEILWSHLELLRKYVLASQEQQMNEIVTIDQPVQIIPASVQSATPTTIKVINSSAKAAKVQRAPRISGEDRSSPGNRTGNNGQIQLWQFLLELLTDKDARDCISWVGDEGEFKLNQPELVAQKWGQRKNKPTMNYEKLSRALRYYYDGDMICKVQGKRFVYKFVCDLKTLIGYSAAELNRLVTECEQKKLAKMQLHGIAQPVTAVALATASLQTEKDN
In a few lines:
as §1

Test [4] has as its target T4, ERG (Homo sapiens, UniProt P11308 1-479).
T4 sequence: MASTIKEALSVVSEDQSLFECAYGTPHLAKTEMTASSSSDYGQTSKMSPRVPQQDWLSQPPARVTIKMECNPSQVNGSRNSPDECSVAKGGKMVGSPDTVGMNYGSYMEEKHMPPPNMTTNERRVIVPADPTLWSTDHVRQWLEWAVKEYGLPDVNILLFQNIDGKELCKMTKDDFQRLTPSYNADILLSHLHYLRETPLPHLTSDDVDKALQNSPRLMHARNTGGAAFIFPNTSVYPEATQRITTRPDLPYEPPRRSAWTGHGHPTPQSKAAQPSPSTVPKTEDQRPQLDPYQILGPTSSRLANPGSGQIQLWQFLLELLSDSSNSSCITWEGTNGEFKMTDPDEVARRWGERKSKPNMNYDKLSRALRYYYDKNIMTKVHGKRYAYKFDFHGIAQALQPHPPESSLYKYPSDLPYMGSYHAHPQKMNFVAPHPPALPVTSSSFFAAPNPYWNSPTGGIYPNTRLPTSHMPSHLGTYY
Put shortly:
as §1

Test [5] has as its target ELF1 (Homo sapiens, UniProt P32519 1-619). In a few lines: as §1
Test [6] addresses T5, EHF (Homo sapiens, UniProt Q9NZC4 1-300).
T5 sequence: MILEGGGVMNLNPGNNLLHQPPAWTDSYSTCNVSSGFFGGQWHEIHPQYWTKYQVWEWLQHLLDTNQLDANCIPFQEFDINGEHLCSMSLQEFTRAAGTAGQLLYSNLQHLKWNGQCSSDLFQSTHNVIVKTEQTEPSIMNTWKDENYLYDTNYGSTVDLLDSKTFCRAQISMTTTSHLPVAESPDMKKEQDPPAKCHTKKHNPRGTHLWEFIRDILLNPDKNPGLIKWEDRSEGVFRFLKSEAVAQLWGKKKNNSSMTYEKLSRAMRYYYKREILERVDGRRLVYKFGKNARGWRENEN
Put shortly:
as §1

In test [7] the target is SPI1 (Homo sapiens, UniProt P17947 1-270). Put shortly: as §1
In test [8] the target is SPIB (Homo sapiens, UniProt Q01892 1-262). Put shortly:
as §1

Test [9] addresses T6, ELK3 (Homo sapiens, UniProt P41970 1-407).
T6 sequence: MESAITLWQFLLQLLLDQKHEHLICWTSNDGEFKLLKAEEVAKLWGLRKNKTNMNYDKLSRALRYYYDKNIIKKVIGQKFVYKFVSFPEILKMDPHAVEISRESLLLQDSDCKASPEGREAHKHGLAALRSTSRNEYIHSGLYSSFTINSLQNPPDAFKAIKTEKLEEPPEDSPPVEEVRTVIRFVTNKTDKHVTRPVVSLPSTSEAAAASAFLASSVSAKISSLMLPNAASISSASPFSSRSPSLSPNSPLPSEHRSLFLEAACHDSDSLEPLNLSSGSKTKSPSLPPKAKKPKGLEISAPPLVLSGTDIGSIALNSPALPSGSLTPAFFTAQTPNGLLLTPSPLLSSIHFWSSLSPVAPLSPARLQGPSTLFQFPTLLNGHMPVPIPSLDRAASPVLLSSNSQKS
Put shortly:
as §1

The target in test [10] is T7, FEV (Homo sapiens, UniProt Q99581 1-238).
T7 sequence: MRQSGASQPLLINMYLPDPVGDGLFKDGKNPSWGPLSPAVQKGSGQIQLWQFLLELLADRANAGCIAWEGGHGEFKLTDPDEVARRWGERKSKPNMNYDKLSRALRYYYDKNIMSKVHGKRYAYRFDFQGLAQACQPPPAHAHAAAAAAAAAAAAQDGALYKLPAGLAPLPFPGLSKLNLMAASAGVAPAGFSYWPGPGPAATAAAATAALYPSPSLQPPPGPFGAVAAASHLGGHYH
In a few lines:
as §1

Test [11] addresses ETV5 (Homo sapiens, UniProt P41161 1-510). In a few lines: as §1
Test [12] has as its target T8, SPIC (Homo sapiens, UniProt Q8N5J4 1-248).
T8 sequence: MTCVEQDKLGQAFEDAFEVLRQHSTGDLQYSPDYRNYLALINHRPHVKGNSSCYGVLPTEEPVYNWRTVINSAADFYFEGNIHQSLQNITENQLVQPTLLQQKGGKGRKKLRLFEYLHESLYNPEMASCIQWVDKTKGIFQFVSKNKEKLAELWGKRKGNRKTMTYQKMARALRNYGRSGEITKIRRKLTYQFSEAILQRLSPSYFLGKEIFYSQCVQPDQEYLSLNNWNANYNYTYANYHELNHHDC
Put shortly:
as §1

Test [13] has as its target ELF4 (Homo sapiens, UniProt Q99607 1-663). Put shortly: as §1
The target in test [14] is T9, ELK4 (Homo sapiens, UniProt P28324-2 1-405).
T9 sequence: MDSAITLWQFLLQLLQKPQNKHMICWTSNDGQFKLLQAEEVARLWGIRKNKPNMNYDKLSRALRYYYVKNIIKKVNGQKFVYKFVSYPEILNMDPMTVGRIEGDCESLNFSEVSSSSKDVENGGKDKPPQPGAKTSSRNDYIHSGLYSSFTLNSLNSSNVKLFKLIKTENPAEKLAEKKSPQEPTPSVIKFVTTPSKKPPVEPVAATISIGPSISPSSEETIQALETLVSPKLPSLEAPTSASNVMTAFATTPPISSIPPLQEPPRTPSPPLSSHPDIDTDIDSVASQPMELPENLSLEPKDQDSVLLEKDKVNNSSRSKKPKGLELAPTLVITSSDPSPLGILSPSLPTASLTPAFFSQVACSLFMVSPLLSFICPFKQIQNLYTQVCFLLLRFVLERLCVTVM
In a few lines: as §1

The target in test [15] is T10, ETV2 (Homo sapiens, UniProt O00321 1-342).
T10 sequence: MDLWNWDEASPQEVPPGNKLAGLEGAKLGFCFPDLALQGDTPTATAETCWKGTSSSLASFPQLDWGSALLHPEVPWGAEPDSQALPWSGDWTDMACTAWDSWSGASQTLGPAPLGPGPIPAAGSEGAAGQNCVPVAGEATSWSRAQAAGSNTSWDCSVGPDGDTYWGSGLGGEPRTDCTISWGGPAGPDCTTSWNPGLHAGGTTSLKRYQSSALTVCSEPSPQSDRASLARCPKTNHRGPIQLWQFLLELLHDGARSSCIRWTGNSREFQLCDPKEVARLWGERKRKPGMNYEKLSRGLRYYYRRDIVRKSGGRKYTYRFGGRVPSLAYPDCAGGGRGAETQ
Put shortly: as §1

The target in test [16] is T11, ELF3 (Homo sapiens, UniProt P78545 1-371).
T11 sequence: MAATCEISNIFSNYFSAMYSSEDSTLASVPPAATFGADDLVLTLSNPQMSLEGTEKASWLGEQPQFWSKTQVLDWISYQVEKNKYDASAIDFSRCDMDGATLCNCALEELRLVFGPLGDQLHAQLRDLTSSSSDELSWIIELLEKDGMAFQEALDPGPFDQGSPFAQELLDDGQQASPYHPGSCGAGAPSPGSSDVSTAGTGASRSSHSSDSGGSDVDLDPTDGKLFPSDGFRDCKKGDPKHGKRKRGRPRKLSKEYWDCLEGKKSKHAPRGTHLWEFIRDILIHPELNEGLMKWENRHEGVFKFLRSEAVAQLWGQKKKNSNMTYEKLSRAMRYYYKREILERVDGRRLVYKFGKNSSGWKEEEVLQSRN
In a few lines:
as §1

Test [17] deals with ETV1 (Homo sapiens, UniProt P50549 1-477). Put shortly: as §1
ETV1, sequence (P50549 whole entry): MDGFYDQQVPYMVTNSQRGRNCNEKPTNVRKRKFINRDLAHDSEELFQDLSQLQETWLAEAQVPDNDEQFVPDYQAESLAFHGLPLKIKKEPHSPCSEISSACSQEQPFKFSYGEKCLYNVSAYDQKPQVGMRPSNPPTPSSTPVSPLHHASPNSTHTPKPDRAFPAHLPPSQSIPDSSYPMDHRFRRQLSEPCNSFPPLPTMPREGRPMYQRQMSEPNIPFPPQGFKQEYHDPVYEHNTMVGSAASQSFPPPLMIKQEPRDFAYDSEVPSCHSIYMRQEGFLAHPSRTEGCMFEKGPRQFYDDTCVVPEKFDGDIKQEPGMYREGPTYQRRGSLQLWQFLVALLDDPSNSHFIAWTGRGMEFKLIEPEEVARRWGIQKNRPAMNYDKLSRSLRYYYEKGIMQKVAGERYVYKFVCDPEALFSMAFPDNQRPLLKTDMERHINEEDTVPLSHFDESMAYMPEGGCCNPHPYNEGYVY

ELF1, sequence (P32519 whole entry): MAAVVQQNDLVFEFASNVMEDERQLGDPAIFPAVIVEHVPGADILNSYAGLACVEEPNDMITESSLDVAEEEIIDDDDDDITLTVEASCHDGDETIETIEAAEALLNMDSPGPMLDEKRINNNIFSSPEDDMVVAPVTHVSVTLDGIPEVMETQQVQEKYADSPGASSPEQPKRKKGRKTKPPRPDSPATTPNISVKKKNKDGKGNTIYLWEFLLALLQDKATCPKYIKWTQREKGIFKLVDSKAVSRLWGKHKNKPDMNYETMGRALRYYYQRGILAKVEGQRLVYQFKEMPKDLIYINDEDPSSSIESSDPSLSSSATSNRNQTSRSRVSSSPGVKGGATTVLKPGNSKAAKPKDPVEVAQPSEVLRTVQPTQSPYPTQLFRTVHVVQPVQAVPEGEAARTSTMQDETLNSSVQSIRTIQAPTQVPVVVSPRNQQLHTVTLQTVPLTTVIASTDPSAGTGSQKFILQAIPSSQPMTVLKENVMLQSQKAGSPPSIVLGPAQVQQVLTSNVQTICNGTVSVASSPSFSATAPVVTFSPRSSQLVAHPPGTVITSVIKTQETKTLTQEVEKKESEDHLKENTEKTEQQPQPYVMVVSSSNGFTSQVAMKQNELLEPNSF
ELF4, sequence (Q99607 whole entry): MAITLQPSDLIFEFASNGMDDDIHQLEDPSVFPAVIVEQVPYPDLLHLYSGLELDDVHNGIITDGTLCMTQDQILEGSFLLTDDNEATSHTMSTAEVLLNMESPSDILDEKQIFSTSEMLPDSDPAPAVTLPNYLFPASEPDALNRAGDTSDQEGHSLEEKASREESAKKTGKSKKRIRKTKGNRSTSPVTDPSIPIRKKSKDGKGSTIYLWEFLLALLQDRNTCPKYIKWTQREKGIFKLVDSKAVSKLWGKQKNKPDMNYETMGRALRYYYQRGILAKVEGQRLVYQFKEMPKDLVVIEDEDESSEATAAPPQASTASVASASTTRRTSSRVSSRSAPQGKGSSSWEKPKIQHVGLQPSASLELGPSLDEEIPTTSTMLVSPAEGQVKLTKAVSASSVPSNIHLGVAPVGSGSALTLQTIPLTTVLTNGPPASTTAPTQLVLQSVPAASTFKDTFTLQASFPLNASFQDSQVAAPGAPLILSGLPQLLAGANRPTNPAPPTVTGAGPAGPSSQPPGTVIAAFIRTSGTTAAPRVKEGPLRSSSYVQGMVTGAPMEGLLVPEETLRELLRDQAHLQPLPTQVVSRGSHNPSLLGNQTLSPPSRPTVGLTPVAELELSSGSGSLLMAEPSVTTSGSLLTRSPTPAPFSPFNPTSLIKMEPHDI
ETV5, sequence (P41161 whole entry): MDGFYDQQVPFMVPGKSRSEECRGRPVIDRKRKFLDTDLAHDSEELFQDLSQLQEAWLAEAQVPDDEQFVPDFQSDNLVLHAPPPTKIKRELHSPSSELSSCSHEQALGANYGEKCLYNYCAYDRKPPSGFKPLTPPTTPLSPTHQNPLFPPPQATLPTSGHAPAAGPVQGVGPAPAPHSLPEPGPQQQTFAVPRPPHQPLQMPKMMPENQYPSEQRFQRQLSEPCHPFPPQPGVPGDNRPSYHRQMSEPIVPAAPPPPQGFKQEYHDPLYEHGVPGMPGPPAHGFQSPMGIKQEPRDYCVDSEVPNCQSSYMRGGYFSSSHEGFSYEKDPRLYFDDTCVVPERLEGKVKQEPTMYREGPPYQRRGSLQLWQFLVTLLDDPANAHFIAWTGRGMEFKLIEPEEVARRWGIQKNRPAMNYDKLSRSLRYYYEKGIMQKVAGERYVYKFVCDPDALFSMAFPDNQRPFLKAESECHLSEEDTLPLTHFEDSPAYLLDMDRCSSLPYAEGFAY
SPIB, sequence (Q01892 whole entry): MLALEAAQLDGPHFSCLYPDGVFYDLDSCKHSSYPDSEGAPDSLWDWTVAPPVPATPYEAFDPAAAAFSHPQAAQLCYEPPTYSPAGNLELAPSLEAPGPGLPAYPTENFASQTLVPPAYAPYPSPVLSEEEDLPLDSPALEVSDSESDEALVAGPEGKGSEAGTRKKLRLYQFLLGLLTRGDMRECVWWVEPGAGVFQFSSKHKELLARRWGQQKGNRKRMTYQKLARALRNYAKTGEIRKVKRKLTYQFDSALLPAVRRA

As for TGACGC, the binding signal is 1.1 fold enrichment (6-mer frequency, TF over GST control) in [1]; 1.22 fold enrichment (6-mer frequency, TF over GST control) in [2]; 1.15 fold enrichment (6-mer frequency, TF over GST control) in [3]; 1.13 fold enrichment (6-mer frequency, TF over GST control) in test [4]; 1.3 fold enrichment (6-mer frequency, TF over GST control) in test [5]; 1.21 fold enrichment (6-mer frequency, TF over GST control) in test [6]. Also, the binding signal in test [7] is 1.15 fold enrichment (6-mer frequency, TF over GST control); in [8], 1.24 fold enrichment (6-mer frequency, TF over GST control); in test [9] it was 1.1 fold enrichment (6-mer frequency, TF over GST control); in test [10], 1.13 fold enrichment (6-mer frequency, TF over GST control); in test [11], 1.28 fold enrichment (6-mer frequency, TF over GST control); in test [12] it was 1.18 fold enrichment (6-mer frequency, TF over GST control). In addition, the binding signal in test [13] was 1.37 fold enrichment (6-mer frequency, TF over GST control); in [14] it was 1.3 fold enrichment (6-mer frequency, TF over GST control); in test [15], 1.18 fold enrichment (6-mer frequency, TF over GST control); in [16], 1.11 fold enrichment (6-mer frequency, TF over GST control); in [17], 1.07 fold enrichment (6-mer frequency, TF over GST control).

Regarding CCCACA, the binding signal in [1] is 1.13 fold enrichment (6-mer frequency, TF over GST control); in [2] it was 1.12 fold enrichment (6-mer frequency, TF over GST control); in test [3] it was 1.26 fold enrichment (6-mer frequency, TF over GST control); in test [4], 1.07 fold enrichment (6-mer frequency, TF over GST control); in [5], 1.17 fold enrichment (6-mer frequency, TF over GST control); in test [6], 1.12 fold enrichment (6-mer frequency, TF over GST control). Besides, the binding signal in test [7] is 1.08 fold enrichment (6-mer frequency, TF over GST control); in test [8], 1.1 fold enrichment (6-mer frequency, TF over GST control); in [9], 1.08 fold enrichment (6-mer frequency, TF over GST control); in test [10] it was 1.17 fold enrichment (6-mer frequency, TF over GST control); in test [11], 1.14 fold enrichment (6-mer frequency, TF over GST control); in [12], 1.2 fold enrichment (6-mer frequency, TF over GST control). Also, the binding signal in [13] is 1.15 fold enrichment (6-mer frequency, TF over GST control); in test [14], 1.1 fold enrichment (6-mer frequency, TF over GST control); in [15], 1.1 fold enrichment (6-mer frequency, TF over GST control); in test [16], 1.14 fold enrichment (6-mer frequency, TF over GST control); in test [17] it was 1.07 fold enrichment (6-mer frequency, TF over GST control).

For the origin of these results see publication PMC7862700, “An all-to-all approach to the identification of sequence-specific readers for epigenetic DNA modifications on cytosine”.
